Sampled rows, rich in hits. Any-hit rate of the full collection: about 0.43%.
GAA spleen mod = qHTS Assay for Inhibitors and Activators of Human alpha-Glucosidase From Spleen Homogenate | human spleen homogenate, 4-MU-alpha-glucoside fluorescence | Potency, µM (highest dose often 79.9 µM), actives largely listed as inhibitors | hit rate 0.006% among 240,000 | AID 2112, 2009
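Human spleen homogenate (1 ug) incubated with compounds and 1 mM 4-methylumbelliferyl-alpha-D-glucopyranoside in pH 5.0 citrate/phosphate buffer, 37 C, 40 min. Stopped at pH 10; 4-MU fluorescence (Ex 365/Em 440 nm); AC50 by Hill fit.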
GLA inh pH 4.5 = qHTS Assay for Inhibitors of Human alpha-Galactosidase at pH 4.5; Alpha-galactosidase A (Homo sapiens), P06280; purified enzyme, 4-MU-alpha-Gal fluorescence, pH 4.5; activity change, negative = inhibition, % at 105 µM; 230,000 tested, under 10 active
N370S GC = qHTS Assay for Inhibitors and Activators of N370S glucocerebrosidase as a Potential Chaperone Treatment of Gaucher Disease. Lysosomal acid glucosylceramidase (Homo sapiens), P04062. N370S GC spleen homogenate, 4MU-glucoside fluorescence. Potency, µM (doses to about 59.4 µM), most hits filed as inhibitors. hit rate 0.092% among 330,000. AID 2101, 2009
GAA inh = qHTS Assay for Inhibitors of Human alpha-Glucosidase as a Potential Chaperone Treatment of Pompe Disease; Lysosomal alpha-glucosidase (Homo sapiens), P10253; purified human GAA, 4-MU-alpha-glucoside fluorescence; Potency, µM (doses to about 76.9 µM), actives largely listed as inhibitors; hit rate 0.005% among 200,000
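Fluorescence at Ex 365/Em 440 nm from 4-methylumbelliferone reported enzyme activity after 20 min at room temperature. Reactions used 4 nM enzyme and 400 uM substrate at pH 5.0; curves fitted with the Hill equation.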
GAA glycogen = qHTS Assay for Inhibitors and Activators of Human alpha-Glucosidase Cleavage of Glycogen; Lysosomal alpha-glucosidase (Homo sapiens), P10253; AID 2100, 2009; recombinant GAA, glycogen substrate, Amplex Red glucose oxidase fluorescence; hit rate 0.38% among 300,000; Potency, µM (highest dose often 76.4 µM), hits mostly inhibitors;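 further: the screen sought inhibitors and activators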
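Recombinant human enzyme (4 nM); glycogen substrate; 37 C, 40 min, pH 5.0. Readout: coupled glucose oxidase/Amplex Red fluorescence.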
GLA spleen mod = qHTS Assay for Inhibitors and Activators of Human alpha-Galactosidase From Spleen Homogenate; Potency, µM (doses to about 80 µM), hits mostly inhibitors; Alpha-galactosidase A (Homo sapiens), P06280; AID 2107, 2009; hit rate 0.008% among 240,000; human spleen homogenate, 4MU-alpha-Gal fluorescence, 40 min
Target sequence (P06280 32-429 limits assumed): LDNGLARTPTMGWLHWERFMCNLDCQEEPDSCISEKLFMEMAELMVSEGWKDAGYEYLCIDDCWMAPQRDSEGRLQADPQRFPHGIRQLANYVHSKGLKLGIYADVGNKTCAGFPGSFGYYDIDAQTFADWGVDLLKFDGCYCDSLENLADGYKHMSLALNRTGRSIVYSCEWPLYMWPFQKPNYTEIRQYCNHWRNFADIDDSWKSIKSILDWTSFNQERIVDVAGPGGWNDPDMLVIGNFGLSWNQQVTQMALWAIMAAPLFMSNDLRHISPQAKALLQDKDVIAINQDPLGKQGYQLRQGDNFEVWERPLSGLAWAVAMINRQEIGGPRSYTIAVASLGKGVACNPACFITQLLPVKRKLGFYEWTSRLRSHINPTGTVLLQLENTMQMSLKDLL
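Inhibition or activation of alpha-galactosidase in human spleen homogenate is scored by 4-MU fluorescence after 40 min at 37C, pH 5.0, with 1 mM substrate. AC50s come from concentration-response fitted to the Hill equation.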
Large screens that a line does not name were inactive. The call rests on the fitted dose curve; in most records, active means well fitted curve in the direction sought with a large enough effect; inconclusive means small, poorly fitted or top-dose-only effect, or another doubt; inactive means no such curve, though single readings can be large; an effect the other way counts as inactive or inconclusive.

Cc1oc2c(O)c(O)ccc2c(=O)c1-c1ccc(Cl)cc1	GAA glycogen 7.08µM (no result: GAA spleen mod, GLA inh pH 4.5, GAA inh, GLA spleen mod)
COC(=O)c1[nH]c2ccc(C)cc2c1NS(=O)(=O)c1ccc(F)c(C)c1	GAA glycogen 18µM
Cc1nnsc1C(=O)NNS(=O)(=O)c1cc(C(F)(F)F)cc(C(F)(F)F)c1	GAA glycogen inconclusive
COc1ccccc1CNc1nc(-c2ccc(N(C)C)cc2)nc2ccccc12	none (no result: GAA inh, GAA glycogen)
Cc1ccc(Nc2c(-c3c[nH]c4ccccc34)nc3ccccn23)cc1	GAA glycogen 4.47µM (no result: GAA spleen mod, GLA inh pH 4.5, N370S GC, GAA inh, GLA spleen mod)
O=C(CSc1nnnn1-c1ccc(F)cc1F)Nc1ccccc1F	none (no result: GAA spleen mod, GLA inh pH 4.5, GAA inh, GAA glycogen, GLA spleen mod)
CCOC(=O)c1ccccc1N1C(=O)CSC1=S	GAA glycogen 28µM
CCn1c(-c2ccccc2)csc1=Nc1ccc(O)cc1	GAA glycogen 13µM (no result: GAA spleen mod)
COc1ccc(-c2cnc(NCc3ccc(C)cc3)n2C)cc1	GAA glycogen 10µM (no result: GAA spleen mod, GLA inh pH 4.5, N370S GC, GAA inh, GLA spleen mod)
Cc1ccc(Nc2cc(C)nc(-c3ccccc3)n2)cc1	N370S GC 3.16µM (no result: GAA spleen mod, GLA inh pH 4.5, GAA inh, GLA spleen mod)
Cc1ccc(C)c(-c2csc(-c3c(N)c(C(=O)c4ccc5c(c4)OCO5)n4ccccc34)n2)c1	none (no result: GAA spleen mod, GLA inh pH 4.5, N370S GC, GAA inh, GLA spleen mod)
C/C=C\C1=C(CO)C(=O)[C@@H]2OC2C1=O (stereo not given in full)	none (no result: GLA inh pH 4.5, GAA inh, GAA glycogen)
NC(=O)c1ccc(-n2nnnc2SCC(=O)c2ccc(O)c(O)c2)cc1	N370S GC inconclusive, GAA glycogen inconclusive
CC(C)(C)c1ccc(N2C[C@@H](COc3ccc(C(=O)O)cc3)CC2=O)cc1	none (no result: GLA inh pH 4.5, GAA inh, GAA glycogen)
Oc1ccc(Cl)cc1N=Cc1sc2ccccc2c1Cl	GAA glycogen 2.8µM
NC(C(=O)O)c1cc(O)cc(O)c1 (stereo not given)	none (no result: GLA inh pH 4.5, GAA inh, GAA glycogen)
Cc1sc2ncnc(Nc3ccc(O)cc3)c2c1C	N370S GC 11µM, GAA glycogen inconclusive
CCOC(=O)N/N=C1/C[C@@H](O)[C@@H](O)[C@@H]2[C@@H]3C(=O)N(C4CCCCC4)C(=O)[C@H]3CC[C@@H]12	none (no result: GLA inh pH 4.5, GAA inh, GAA glycogen)
Nc1ccc(NC(=O)NC2CCCCC2)cc1	GAA glycogen 18µM
c1ccc(-c2nc(NC3CCCC3)c3ccccc3n2)cc1	N370S GC 16µM (no result: GAA spleen mod, GLA inh pH 4.5, GAA inh, GAA glycogen, GLA spleen mod)
O=C1CCCC2=C1Sc1ccccc1N2	GAA glycogen 7.1µM (no result: GAA inh)
O=C(Nc1cc(S(=O)(=O)N2CCOCC2)ccc1N1CCOCC1)c1cc(=O)[nH]c2ccccc12	GAA inh inconclusive, GAA glycogen 28.2µM
COc1cccc(-c2nc(NCc3ccccc3)c3ccccc3n2)c1	none (no result: GLA inh pH 4.5, GAA inh, GAA glycogen)
CCS(=O)(=O)Nc1c(C(=O)OC)[nH]c2ccccc12	GAA glycogen 4.5µM
COc1cc(C(CCN2CCCC2)c2c(OC)cc(OC)c3c2OC(=O)CC3c2ccc(N(C)C)cc2)cc(OC)c1OC (stereo not given)	none (no result: GLA inh pH 4.5, GAA inh, GAA glycogen)
COc1ccc(-c2nn(C)c3sc(C(=O)Nc4cc(OC)c(OC)c(OC)c4)cc23)cc1OC	none (no result: GAA spleen mod, GLA inh pH 4.5, N370S GC, GAA inh, GLA spleen mod)
COc1ccc(C)cc1NCc1cccc(OC)c1OC	GAA inh inconclusive
COC(=O)C1=C[C@@H](C(=O)OC)C2C3=C(C(=O)[C@]2(C)NC(=O)c2ccccc2)[C@H](C)n2c(=O)n(C)c(=O)n2[C@@H]3C1 (stereo not given in full)	none (no result: GLA inh pH 4.5, GAA inh, GAA glycogen)
O=C(NCc1ccc2c(c1)OCO2)O[C@@H]1C(=O)c2cc(Br)ccc2O[C@H]1c1ccc2c(c1)OCO2	none (no result: GAA inh, GAA glycogen)
COc1ccc(S(=O)(=O)Nc2ccc(O)c3ccccc23)cc1	GAA glycogen 9.9µM
Cc1oc2cc(O)cc(C)c2c(=O)c1-c1cnn(-c2ccccc2)c1	none
CC1(C)Nc2ccc(O)cc2-c2c1ssc2=S	GAA glycogen 39.8µM
COc1cccc(-c2nc(NCc3ccccc3)c3ccccc3n2)c1O	none (no result: GAA spleen mod, GLA inh pH 4.5, GAA inh, GLA spleen mod)
NNc1nc(Nc2ccc([N+](=O)[O-])cc2)nc(N2CCCCCC2)n1	GAA glycogen inconclusive (no result: GAA spleen mod, GLA inh pH 4.5, GAA inh, GLA spleen mod)
CC1(C)CN(c2ccccc2)N(C(=O)c2ccc(C#N)cc2)C1=O	GAA glycogen 20µM
COc1ccccc1N(O)C1CC(=O)N(c2ccc(F)cc2)C1=O (stereo not given)	GAA glycogen 17.8µM
CC1C(=O)N(S(=O)(=O)c2ccc([N+](=O)[O-])cc2)[C@H]1c1ccc2ccccc2c1 (stereo not given in full)	none (no result: GLA inh pH 4.5, GAA inh, GAA glycogen)
Cc1ccc(Nc2cc(C)nc(-c3ccccc3O)n2)cc1	N370S GC inconclusive
S=C(NCc1ccccc1)Nc1cccc(Cl)c1	N370S GC inconclusive
Oc1ccc(/C=N/Nc2ccc(C(F)(F)F)cn2)cc1	GAA glycogen 22µM
COc1ccc2c(c1)O[C@@H](c1cccc(C(F)(F)F)c1)[C@H](OC(=O)NS(=O)(=O)c1ccc(F)cc1)C2=O	none (no result: GAA inh, GAA glycogen)
Cc1ccc([N+](=O)[O-])cc1Nc1nc(N2CCCC2)nc(N2CCCC2)n1	GAA glycogen 31.6µM (no result: GAA spleen mod, GLA inh pH 4.5, GAA inh, GLA spleen mod)
Cc1ccc2c(c1)N(CCCC(=O)NCc1cccc(F)c1)C(=O)CO2	GAA glycogen 44.7µM (no result: GAA spleen mod, GLA inh pH 4.5, N370S GC, GAA inh, GLA spleen mod)
COC(=O)c1[nH]c2ccccc2c1NC(=O)Oc1ccccc1	none
O=C1NN(c2ccc(Br)cc2)C(=O)/C1=C\c1ccc(O)cc1O	N370S GC inconclusive, GAA glycogen 8.9µM (no result: GAA spleen mod, GLA inh pH 4.5, GAA inh, GLA spleen mod)
CCN(CC)c1ccc(/C=N/Nc2cccc(C)c2)c(O)c1	none
Cc1ccc(-c2nnc(Nc3ccc(O)cc3)c3ccccc23)cc1S(=O)(=O)NC(C)(C)CO	GAA glycogen 8.91µM (no result: GAA spleen mod, GLA inh pH 4.5, N370S GC, GAA inh, GLA spleen mod)
Cc1c(Cc2ccccc2)c(=O)oc2c(O)c(O)ccc12	GAA glycogen 5.01µM

Compound activity deposited in PubChem BioAssay by National Center for Advancing Translational Sciences (NCATS).
